The sequences below were run against PAI-1 wild type, active (human, UniProt P05121 24-402) (assay: branched SELEX with high-throughput sequencing; PAI-1 immobilised on polyclonal anti-PAI-1 antibody; HBS (10 mM HEPES pH 7.4, 140 mM NaCl), 2 mM MgCl2, 2 mM CaCl2, 0.1% BSA; RNA pool 100 nM; PAI-1 captured on antibody-coated wells; 45 min; binding temperature not stated (PAI-1 capture at room temperature); high values mean tight binding). Conditions: protein: recombinant; tags: N-terminal His6; structured_RNA; 2'-F pyrimidines.
Chain of PAI-1 wild type, active (P05121 24-402): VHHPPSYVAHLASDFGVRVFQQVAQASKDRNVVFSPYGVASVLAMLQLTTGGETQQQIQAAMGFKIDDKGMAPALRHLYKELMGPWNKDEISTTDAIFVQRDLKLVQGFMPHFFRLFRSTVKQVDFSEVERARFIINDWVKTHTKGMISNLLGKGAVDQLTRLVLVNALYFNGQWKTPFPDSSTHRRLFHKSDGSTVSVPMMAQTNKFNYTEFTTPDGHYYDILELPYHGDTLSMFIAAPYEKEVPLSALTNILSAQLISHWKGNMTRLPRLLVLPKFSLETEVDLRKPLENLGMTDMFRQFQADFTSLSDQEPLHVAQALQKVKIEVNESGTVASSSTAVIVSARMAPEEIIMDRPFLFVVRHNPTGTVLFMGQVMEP
“GGGGCCACCAACGACAUUCAACGACCAGUACGUGUGAGGGCGUACAUCAUGUAGUUGAUAUAAAUAGUGCCCAUGGAUC” was tested, and the binding signal was 0.37 enrichment factor.
For “GGGGCCACCAACGACAUUCGGGACUACGUAGGCGGAUUCGCCGAUUACCCGUUGUUGAUAUAAAUAGUGCCCAUGGAUC”, the binding signal was 0.7 enrichment factor.
With “GGGGCCACCAACGACAUUACAUACCGUAGGGCAGAUCGCCUGACUAGUAAUACGUUGAUAUAAAUAGUGCCCAUGGAUC” the binding signal was 0.24 enrichment factor.
With “GGGGCCACCAACGACAUUUGCGUAAGCAACCUUGGUGUUAUAUUCACCAGAUCGUUGAUAUAAAUAGUGCCCAUGGAUC” the binding signal was 0.63 enrichment factor.
“GGGGCCACCAACGACAUUCUACGUCGUAGUCGCUUAGCGAUGACCGUUAGAUGUUGAUAUAAAUAGUGCCCAUGGAUC” gave a binding signal of 0.74 enrichment factor.
“GGGGCCACCAACGACAUUUUGUAGGUGUCAACUACCGACCGUCGUUUGCAUUAGUUGAUAUAAAUAGUGCCCAUGGAUC” showed a binding signal of 1.24 enrichment factor.
“GGGGCCACCAACGACAUUUCGACUUGUAGACGAUAUUCGUCGACUCGAAGAGCGUUGAUAUAAAUAGUGCCCAUGGAUC” gave a binding signal of 0.51 enrichment factor.
In the case of “GGGGCCACCAACGACAUUCUCGAGAGAGACCUUCCUCGUUAUACGGGGAGUUCGUUGAUAUAAAUAGUGCCCAUGGAUC”, the binding signal is reported as 0.56 enrichment factor.
Work on “GGGGCCACCAACGACAUUACGAACUUGUAGGCACGAAUACGCCGACCUCUAAUGUUGAUAUAAAUAGUGCCCAUGGAUC” yielded a binding signal of 1.25 enrichment factor.
Sequence “GGGGCCACCAACGACAUUACGUAGUUUGAGAUAGUUAACUCGAACGAUUAGUUGUUGAUAUAAAUAGUGCCCAUGGAUC” has a binding signal of 1.57 enrichment factor.
Work on “GGGGCCACCAACGACAUUCCGUCCGUGUUCAGUUAACACGCAUGUGUUUUGUGGUUGAUAUAAAUAGUGCCCAUGGAUC” yielded a binding signal of 1.36 enrichment factor.
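Also: Pool frequency after one selection round with this target divided by frequency before selection.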
